The text below walks through data of PubChem BioAssay (NCI).

The panel holds about 83,000 compounds, 20% with a hit somewhere; the sample as a whole holds those more often.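 Interpretation: 100, growth as untreated; towards 0, rising growth inhibition; 0, no net growth; 0 to -100, cell death. Compounds scoring below 10 were considered active.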 The source made the active and inactive calls.

The subject of this test is SR leukemia. The test can be described thus: NCI-60 one-dose screen, 48 h (100 = growth as untreated, 0 = no growth, -100 = all killed). The note with it: 10 µM unless noted.
For `O=C(Nc1ccc(Cl)cc1Cl)Nc1ccc(-c2cccnc2)cc1N1CCC(CO)CC1`, the growth was 6.57% (active).

As for `COc1ccc2c(c1)C(=O)c1c-2c(OCCCN(C)C)nc2cc(Br)ccc12`, the growth is -21.3% (active).

As to `CC(O)c1nc2c(c(=O)n(C)c(=O)n2C)n1C` (configuration not stated), the growth was 125% (inactive).

Consider `COc1cc(Oc2cc(-c3cccnc3)ccc2NC(=O)Nc2ccc(F)cc2F)cc(OC)c1OC`, for which the growth was 97.4% (inactive).

With `CN1CCN(Cc2ccc(NC(=O)c3[nH]ncc3Nc3ccnc4ccnn34)cc2)CC1`, the growth is 16% (inactive).

`Cc1cc(C(C)(C)c2cc(C)c(O)c(CN(C)C)c2)cc(CN(C)C)c1O`: the growth was 74.8% (inactive).

For `N#Cc1c(N)[nH]c(S)c1C#N`, the growth is 97.8% (inactive).
